SMILES strings stand for the structures. Activity calls are given as the source filed them. Rule for the calls: active = hit-call score of the fitted dose curve at least 0.9, where 1 is the maximum; inactive = score below 0.9.

Sequence of E-selectin (Homo sapiens) (P16581 whole entry, looked up): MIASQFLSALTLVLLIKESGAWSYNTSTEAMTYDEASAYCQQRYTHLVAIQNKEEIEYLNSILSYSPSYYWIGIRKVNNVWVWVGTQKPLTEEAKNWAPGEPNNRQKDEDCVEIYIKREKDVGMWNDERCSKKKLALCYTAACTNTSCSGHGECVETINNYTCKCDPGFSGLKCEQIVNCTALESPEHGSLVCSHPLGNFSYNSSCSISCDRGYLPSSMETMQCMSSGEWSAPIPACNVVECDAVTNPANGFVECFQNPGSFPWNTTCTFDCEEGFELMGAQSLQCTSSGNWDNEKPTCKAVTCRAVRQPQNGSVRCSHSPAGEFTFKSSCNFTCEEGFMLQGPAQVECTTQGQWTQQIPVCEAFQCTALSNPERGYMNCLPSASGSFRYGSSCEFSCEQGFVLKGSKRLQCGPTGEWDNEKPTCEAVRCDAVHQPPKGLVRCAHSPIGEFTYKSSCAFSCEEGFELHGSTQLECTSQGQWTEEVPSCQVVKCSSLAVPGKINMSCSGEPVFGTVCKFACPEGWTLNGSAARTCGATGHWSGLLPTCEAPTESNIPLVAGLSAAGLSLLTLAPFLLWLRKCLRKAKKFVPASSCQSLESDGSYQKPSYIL

Read-out in this assay: E-selectin (Homo sapiens) (UniProt P16581)
The assay is described as follows: BSK_IMphg_ESelectin: BioMAP Diversity Plus: IMphg Assay for Eselectin Biomarker Activity (AID 2284291). As to conditions: primary human endothelial cells with macrophages. The method, then:
BSK_IMphg is a cell-based, multiplexed-readout assay that uses venular endothelial cells and macrophages, a human vascular primary cell, with measurements taken at 24 hours after chemical dosing in a microplate: 96-well plate.BSK_IMphg_ESelectin is an assay component measured in the BSK_IMphg assay. It measures E-selectin antibody related to regulation of gene expression using ELISA technology.Data from the assay component BSK_IMphg_ESelectin was analyzed at the endpoint, BSK_IMphg_ESelectin, in the positive analysis fitting direction relative to DMSO as the negative control and baseline of activity. Using a type of binding reporter, gain or loss-of-signal activity can be used to understand protein changes. To generalize the intended target to other relatable targets, this assay endpoint is annotated to the 'cell adhesion molecules' intended target family, where the subfamily is 'selectins'.
The levels of cell surface (or secreted, indicated by the prefix "s") biomarker endpoints were measured by ELISA. Overt cytotoxicity to cells in confluent adherent cultures (all systems other than the BT system) was assessed by measuring total protein levels using sulforhodamine B (SRB) staining in parallel cultures at the time of biomarker measurements, indicated as SRB endpoints. For proliferation assays for adherent cell types, individual cell types are cultured at sub-confluence and relative cell numbers quantified by SRB staining at time points optimized for each system (48 h: 3C and CASM3C systems; 72 h: BT and HDF3CGF systems; 96 h: SAg system). SRB was performed by staining cells with 0.1% SRB after fixation with 10% TCA and reading wells at 560 nm.Viability and proliferation of PBMC (T cells) was quantified by Alamar Blue reduction for the SAg and BT systems. For PBMC viability (referred to as PBMC Cytotoxicity within the assay endpoint names), cells were plated (75,000/well in a 96-well plate) and then chemical samples added for 1 h before addition of activators, SEB and TSST-1 (20 ng/mL final concentration each). Cells were incubated for 90 h. Then, Alamar Blue (20 uL/well) (Invitrogen, Cat DAL1100) was added for 6 h, and the plates were read with a fluorescence microplate reader at 546/580 nm (excitation/emission). For PBMC proliferation, cells were plated and activated as above but incubated for only 16 h prior to addition of Alamar Blue. Plates were read after 6 h.
On to `OCCC(F)(F)C(F)(F)C(F)(F)C(F)(F)F`, for which the result was inactive.

For `C[Si](C)(C)C(F)(F)C(F)(F)C(F)(F)F`, the result was inactive.

Consider `OC(O)(C(F)C(O)(O)C(F)(F)F)C(F)(F)F`, for which the result was inactive.

With `NCC(F)(F)C(F)(F)C(F)(F)C(F)(F)F`, the result was inactive.

Regarding `O=C(Cl)C(F)(F)C(F)(F)C(F)(F)C(=O)Cl`, the outcome was inactive.

Take `FC(F)(F)COC(OCC(F)(F)F)OCC(F)(F)F`: the outcome was inactive.

With `FC(F)(F)C(F)(F)C(F)(F)C(F)(F)C(F)(F)C(F)(F)I`, the result was inactive.

As to `FC(F)=C(F)C(F)(F)C(F)(F)C(F)(F)C(F)(F)C(F)(F)C(F)(F)F`, the outcome was inactive.

On to `FC(F)C(F)(F)COCC1CO1` (stereo not given), for which the outcome was inactive.

Consider `O=S(=O)(O)CCC(F)(F)C(F)(F)C(F)(F)C(F)(F)C(F)(F)C(F)(F)F`, for which the result was inactive.

(Values after PubChem BioAssay (EPA / NIEHS).)
